We go through 15 compounds from PubChem BioAssay (NCI).

Compounds without any hit were thinned out: in the full panel of roughly 83,000, 20% have a hit.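 96-well plates, one dose, 48 hours. Percent growth reported; active if below 10.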 Unmarked numbers belong to inactive results. Active and inactive are the calls of the source.

Some test systems named below: SR leukemia; RPMI-8226 leukemia; OVCAR-8 ovarian; OVCAR-5 ovarian; OVCAR-4 ovarian; SK-OV-3 ovarian; IGROV1 ovarian; OVCAR-3 ovarian; HS 578T breast; NCI/ADR-RES ovarian.
Assay in all cases: NCI-60 one-dose screen, 48 h (100 = growth as untreated, 0 = no growth, -100 = all killed)
Holding throughout (conditions): 10 µM

On to `CC(C)C1CCCCC1O` (stereo not given), for which the growth with SR leukemia is 130%; with RPMI-8226 leukemia it was 105%; in the assay with OVCAR-8 ovarian, 109%; in the assay with OVCAR-5 ovarian, 91%; with OVCAR-4 ovarian, 118%; in the assay on SK-OV-3 ovarian, 109%. For the same compound, the growth is 130% in the assay on IGROV1 ovarian, 117% in the assay with OVCAR-3 ovarian, 105% in the assay on HS 578T breast and 104% in the assay with NCI/ADR-RES ovarian.
On to `NC(=S)N/N=C/c1ccc(N)cc1`, for which the growth with SR leukemia was 98.6%; with RPMI-8226 leukemia it was 98.8%; in the assay on OVCAR-8 ovarian, 102%; with OVCAR-5 ovarian, 108%; in the assay on OVCAR-4 ovarian, 108%; in the assay with SK-OV-3 ovarian, 100%. Moreover, the growth with IGROV1 ovarian is 103%; in the assay on OVCAR-3 ovarian, 103%; in the assay with HS 578T breast, 106%; in the assay with NCI/ADR-RES ovarian, 102%.
`Cc1cc(N2CCC(N3CCCC3)CC2)nc(/N=C(\N)Nc2ccc(Cl)c(Cl)c2)n1`: the growth in the assay on SR leukemia was -54.3% (active); in the assay with RPMI-8226 leukemia, -36.7% (active); with OVCAR-8 ovarian, -9.16% (active); in the assay on OVCAR-5 ovarian it was 19%; with OVCAR-4 ovarian it was -13.2% (active); in the assay with SK-OV-3 ovarian, 88.3%. For the same compound, the growth in the assay on IGROV1 ovarian was 12.3%; with OVCAR-3 ovarian, 69.7%; with HS 578T breast, -25.8% (active); in the assay with NCI/ADR-RES ovarian, 30.3%.
On to `CC(O)COc1ccc(-c2ccccc2)cc1` (stereo not given), for which the growth is 94.4% with SR leukemia; 97.7% in the assay with RPMI-8226 leukemia; 108% in the assay with OVCAR-8 ovarian; 98.9% with OVCAR-5 ovarian; 111% with OVCAR-4 ovarian; 105% with SK-OV-3 ovarian. Moreover, the growth was 115% with IGROV1 ovarian, 108% in the assay with OVCAR-3 ovarian, 106% in the assay on HS 578T breast and 110% with NCI/ADR-RES ovarian.
In the case of `COc1ccc(-c2cc3c(nn2)-c2ccccc2C3=O)cc1`, the growth was -21.8% (active) in the assay on SR leukemia; 27.2% in the assay on RPMI-8226 leukemia; -9.96% (active) in the assay on OVCAR-8 ovarian; 83.7% with OVCAR-5 ovarian; -26.1% (active) in the assay with OVCAR-4 ovarian; 102% in the assay with SK-OV-3 ovarian. For the same compound, the growth is 61.6% in the assay with IGROV1 ovarian, -49.3% (active) with OVCAR-3 ovarian, 103% in the assay on HS 578T breast and 60.9% with NCI/ADR-RES ovarian.
As for `Cc1cc2nc(CO)[nH]c2cc1C`, the growth was 122% with SR leukemia; 87.9% with RPMI-8226 leukemia; 101% in the assay with OVCAR-8 ovarian; 100% in the assay with OVCAR-5 ovarian; 103% in the assay on OVCAR-4 ovarian; 108% with SK-OV-3 ovarian. The growth in the assay with IGROV1 ovarian was 108%; in the assay with OVCAR-3 ovarian it was 105%; in the assay on HS 578T breast, 151%; with NCI/ADR-RES ovarian it was 107%.
As to `Nc1ncnc2[nH]ncc12`, the growth in the assay with SR leukemia is 26.1%; in the assay with RPMI-8226 leukemia, 8.64% (active); in the assay on OVCAR-8 ovarian, 6.29% (active); in the assay with OVCAR-5 ovarian it was 20.5%; with OVCAR-4 ovarian, -5.84% (active); with SK-OV-3 ovarian it was 2.06% (active). Further, the growth with IGROV1 ovarian was 6.63% (active); in the assay on OVCAR-3 ovarian, -22.2% (active); in the assay with HS 578T breast, 37.3%; in the assay on NCI/ADR-RES ovarian, 0.445% (active).
For `CC(C)=NNc1ccc([N+](=O)[O-])cc1[N+](=O)[O-]`, the growth with SR leukemia was 90.6%; with RPMI-8226 leukemia, 68.2%; in the assay on OVCAR-8 ovarian, 100%; with OVCAR-5 ovarian, 105%; with OVCAR-4 ovarian, 96.5%; in the assay on SK-OV-3 ovarian, 92.9%. The growth is 124% in the assay on IGROV1 ovarian, 104% with OVCAR-3 ovarian, 90.5% in the assay with HS 578T breast and 93.4% in the assay with NCI/ADR-RES ovarian.
For `CC1Cc2ccccc2O1` (stereo not given), the growth in the assay with SR leukemia was 100%; with RPMI-8226 leukemia, 109%; with OVCAR-8 ovarian, 112%; in the assay with OVCAR-5 ovarian it was 110%; in the assay on OVCAR-4 ovarian, 119%; in the assay with SK-OV-3 ovarian, 112%. In addition, the growth is 111% in the assay on IGROV1 ovarian, 118% in the assay on OVCAR-3 ovarian, 111% with HS 578T breast and 110% in the assay with NCI/ADR-RES ovarian.
As for `[O-][N+](=Nc1cccc(Cl)c1)c1cccc(Cl)c1`, the growth in the assay on SR leukemia was 141%; in the assay on RPMI-8226 leukemia, 81.9%; in the assay on OVCAR-8 ovarian it was 114%; with OVCAR-5 ovarian, 88.3%; in the assay on OVCAR-4 ovarian, 61.8%; in the assay with SK-OV-3 ovarian it was 110%. Also, the growth is 76.4% in the assay with IGROV1 ovarian, 111% with OVCAR-3 ovarian, 112% in the assay on HS 578T breast and 99% in the assay on NCI/ADR-RES ovarian.
`O=[N+]([O-])c1ccc(-c2ncc(-c3ccc(Br)cc3)o2)cc1`: the growth with SR leukemia was 124%; in the assay on RPMI-8226 leukemia, 78.8%; in the assay on OVCAR-8 ovarian, 109%; in the assay with OVCAR-5 ovarian, 105%; with OVCAR-4 ovarian, 97.3%; with SK-OV-3 ovarian it was 112%. The growth was 100% in the assay with IGROV1 ovarian, 129% in the assay with OVCAR-3 ovarian, 129% in the assay with HS 578T breast and 104% with NCI/ADR-RES ovarian.
As to `CCN(CC)c1ccc2nc3ccc(=[N+](CC)CC)cc-3oc2c1`, the growth in the assay with SR leukemia is 22.5%; in the assay with RPMI-8226 leukemia, 6.38% (active); with OVCAR-8 ovarian, -9.58% (active); in the assay on OVCAR-5 ovarian, -30.1% (active); with OVCAR-4 ovarian it was -88.7% (active); in the assay with SK-OV-3 ovarian it was -9.43% (active). In addition, the growth in the assay with IGROV1 ovarian was -31.8% (active); in the assay on OVCAR-3 ovarian it was -7.91% (active); in the assay with HS 578T breast, 58.1%; with NCI/ADR-RES ovarian it was 90.3%.
As for `CC(=O)OCC1CCCO1` (stereo not given), the growth in the assay with SR leukemia was 102%; with RPMI-8226 leukemia, 119%; in the assay on OVCAR-8 ovarian, 110%; in the assay with OVCAR-5 ovarian, 110%; with OVCAR-4 ovarian, 102%; in the assay with SK-OV-3 ovarian it was 92%. Further, the growth in the assay on IGROV1 ovarian is 113%; in the assay on OVCAR-3 ovarian, 114%; with HS 578T breast, 94.2%; in the assay on NCI/ADR-RES ovarian, 105%.
For `C[C@@H](c1ccccc1)[C@@H](C(=O)O)c1ccccc1`, the growth is 105% in the assay with SR leukemia; 99.7% with RPMI-8226 leukemia; 98.2% in the assay on OVCAR-8 ovarian; 105% with OVCAR-5 ovarian; 94.7% in the assay with OVCAR-4 ovarian; 100% in the assay on SK-OV-3 ovarian. Moreover, the growth was 111% in the assay with IGROV1 ovarian, 104% in the assay on OVCAR-3 ovarian, 110% in the assay on HS 578T breast and 105% with NCI/ADR-RES ovarian.
In the case of `N#Cc1ccc(OC(=O)Nc2ccc(Cl)c(Cl)c2)cc1`, the growth was 39.4% in the assay with SR leukemia; 5.09% (active) in the assay with RPMI-8226 leukemia; 59% in the assay on OVCAR-8 ovarian; 91.6% in the assay with OVCAR-5 ovarian; 66.7% in the assay on OVCAR-4 ovarian; 107% in the assay with SK-OV-3 ovarian. The growth with IGROV1 ovarian was 64.4%; in the assay with OVCAR-3 ovarian, 33.3%; with HS 578T breast, 103%; in the assay on NCI/ADR-RES ovarian it was 65.5%.
